SMN2 splice up: qHTS Assay for Enhancers of SMN2 Splice Variant Expression. HEK293 SMN2-luciferase splicing reporter, luminescence, 30-36 h. Potency, µM (top dose mostly 46.1 µM), without a hit: at the top dose activity change, positive = activation, actives largely listed as activators. 210,000 tested, 2.8% active. AID 1458, 2008; further: % of control where 0% means no effect; nearly all actives have a fitted effect of over 55% in size
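qHTS luciferase splicing reporter: luminescence rises when SMN2 exon 7 is included in transfected HEK293 cells. Compound exposure lasted 30-36 h at 37C, with 4.5 mM final sodium butyrate as control, followed by a ONE-Glo read.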
ELG1 genotox: qHTS screen for small molecules that induce genotoxicity in human embryonic kidney (HEK293T) cells expressing luciferase-tagged ELG1 | HEK293T ELG1-luciferase reporter, luminescence, 16 h | Potency, µM (doses to about 46 µM), without a hit: top-dose activity change, positive = activation, usual class: activators | 330,000 tested, 1.3% active | AID 504466, 2011; further: % of control where 0% means no effect; nearly all actives have a fitted effect of over 60% in size
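HEK293T cells expressing luciferase-tagged ELG1 were treated with compound or DMSO for 16 hr at 37°C. Luciferase activity was then read after 30 min with ONE-Glo at room temperature; rising signal flags genetic stress.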
NPC1 promoter act: qHTS Assay for NPC1 Promoter Activators; Huh7 NPC1 promoter luciferase reporter, 24 h; Potency, µM (titrated, usually from 9.22 µM), inactives show top-dose activation, actives largely listed as activators; 320,000 tested, 2.4% active; further: % of control where 0% means no effect; nearly all actives have a fitted effect of over 60% in size
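Compounds in DMSO were transferred onto Huh7 NPC1-luciferase reporter cells pre-incubated 2 h; after 24 h at 37 °C, Amplite reagent was dispensed and luminescence recorded 10 min later.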
FLuc counter: qHTS profiling assay for firefly luciferase inhibitor/activator using purifed enzyme and Km concentrations of substrates (counterscreen for miR-21 project). Luciferin 4-monooxygenase (Photinus pyralis), P08659. purified FLuc, Km substrates, luminescence inhibition. Potency, µM (doses to about 57.5 µM), for the others: at the top dose activity change, negative = inhibition, hits mostly inhibitors. 360,000 tested, 6.9% active;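 further: plate controls were vehicle for no effect and reference inhibitor for full effect; nearly all actives have a fitted effect of over 55% in size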
Target sequence (P08659 whole entry, looked up): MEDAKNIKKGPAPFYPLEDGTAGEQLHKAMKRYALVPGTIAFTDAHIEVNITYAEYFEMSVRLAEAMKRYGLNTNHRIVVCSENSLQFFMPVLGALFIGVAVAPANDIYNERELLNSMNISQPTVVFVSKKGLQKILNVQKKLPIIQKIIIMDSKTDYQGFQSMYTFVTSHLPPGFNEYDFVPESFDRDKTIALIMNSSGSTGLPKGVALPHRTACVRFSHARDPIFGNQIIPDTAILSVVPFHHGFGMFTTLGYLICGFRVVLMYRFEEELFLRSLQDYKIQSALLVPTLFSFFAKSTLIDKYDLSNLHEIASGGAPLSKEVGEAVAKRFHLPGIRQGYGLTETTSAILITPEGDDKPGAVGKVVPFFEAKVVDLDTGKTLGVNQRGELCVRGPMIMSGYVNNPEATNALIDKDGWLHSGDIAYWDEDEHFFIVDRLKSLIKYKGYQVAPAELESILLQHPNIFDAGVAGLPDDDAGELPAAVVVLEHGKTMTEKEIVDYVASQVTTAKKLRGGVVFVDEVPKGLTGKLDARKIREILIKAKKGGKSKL
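Biochemical qHTS of compounds, final roughly 60 µM downward over six points, against 10 nM purified firefly luciferase using Km concentrations of substrates (10 uM D-luciferin, 10 uM ATP) in Tris acetate pH 7.5 buffer; luminescence output.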
ELG1 DNA repair: qHTS screen for small molecules that inhibit ELG1-dependent DNA repair in human embryonic kidney (HEK293T) cells expressing luciferase-tagged ELG1; 330,000 tested, 2.3% active; Potency, µM (top dose mostly 46.1 µM), without a hit: at the highest dose activity change, negative = inhibition, hits mostly inhibitors; HEK293T ELG1-luciferase reporter, luminescence, 16 h; DNA damage induced by 5-fluorouridine; further: on the % scale 0 is the no-effect control and ±100 the full control effect; nearly all actives have a fitted effect of over 55% in size
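Quantitative HTS, concentration-response format. 2,000 cells/well co-treated with 5-fluorouridine and compound, 16 hr in 5% CO2 at 37 °C; ONE-Glo luminescence read after 30 min.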
Rab9 prom act: qHTS Assay for Rab9 Promoter Activators | Potency, µM (series often up to 9.22 µM), for the others: at the highest dose activation, negative = inhibition, hits mostly activators | 320,000 tested, 2.8% active | Huh7 Rab9 promoter-luciferase reporter, luminescence, 24 h; further: % of control where 0% means no effect; nearly all actives have a fitted effect of over 60% in size
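Huh7 cells stably carrying Rab9 promoter–luciferase reporter, plated 1500 cells/well, compound added after 2 h and incubated 24 h at 37 °C; luciferase luminescence then read after 10 min with detection reagent.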
Active calls of the source: *; ? = inconclusive; / = no result shown; [ ] = dose if it differs, or a comment. Sampled rows, rich in hits. Any-hit rate of the full collection: about 9.2%. The call rests on the fitted dose curve; in most records, active means well fitted curve in the direction sought with a large enough effect; inconclusive means small, poorly fitted or top-dose-only effect, or another doubt; inactive means no such curve, though single readings can be large; an effect the other way counts as inactive or inconclusive. Potency means the concentration at half of the fitted maximal effect.

SMILES	SMN2 splice up	ELG1 genotox	NPC1 promoter act	FLuc counter	ELG1 DNA repair	Rab9 prom act
Cc1[nH]c2ccccc2c1C(=O)C(=O)NCCC1=CCCCC1	-4.7%	-2.2%	-1.6%	-7.3%	-18.2%	-0.1%
Oc1ccc(N=Nc2ccc3c(c2)OCCO3)c(O)c1	/	?	1.26µM*	1.2µM*	?	1.12µM*
O=C(O)c1ccccc1CSc1nc2ccccc2[nH]1	/	?	?	10.7µM*	?	?
COc1ccc2cc3cc(C(=O)N4CCCC(C)C4)oc3nc2c1 (stereo not given)	/	?	2.51µM*	5.36µM*	?	2µM*
Cc1cc(N2CCN(c3ccccc3Cl)CC2)n2cc(-c3ccccc3)nc2n1	-6.5%	-21.1%	1.1%	?	?	-8.1%
Oc1ccc(NCc2ccc(OCc3ccccc3Cl)cc2)cc1	6.6%	/	/	26.9µM*	/	/
CC1(C)Cc2c(sc3c2c(=N)n(Cc2ccco2)c(=O)n3Cc2ccc(Cl)cc2)CO1	-10.9%	-15.9%	1.0%	1.0%	5.8µM*	3.0%
O=C(CSc1nnc(NC(=O)C2CC(=O)N(c3ccc(F)cc3)C2)s1)NCc1ccco1 (stereo not given)	/	1.4%	1.4%	1.8%	10.0%	0.7%
CC(C)(C)CC(=O)Nc1cccc(-c2cn3cccnc3n2)c1	11.2µM*	?	?	10.7µM*	?	2.51µM*
O=C(N/N=C/c1c[nH]c2ccccc12)c1ccccc1	/	?	?	13.5µM*	?	?
COc1ccc(/C(N)=N/OC(=O)c2cccs2)cc1	/	8.2µM*	1.41µM*	1.9µM*	?	1.26µM*
COc1cccc(C2c3c(-c4ccccc4O)n[nH]c3C(=O)N2CCc2ccc(OC)c(OC)c2)c1 (stereo not given)	4.2%	/	/	-11.5%	/	/
O=C(NCc1ccco1)c1cc(-c2cccs2)nc2ccccc12	-10.2%	-3.1%	-2.9%	-15.3%	14.6µM*	12.0%
COc1ccc(C(=O)c2ccc(OC)c(N)c2)cc1N	35.8%	18.4µM*	-13.9%	?	?	-26.5%
COc1ccc(CCNC(=O)NC23CC4CC(CC(C4)C2)C3)cc1	-18.3%	8.6%	19.0%	?	12.7%	19.5%
COC(=O)C(Cc1c[nH]c2ccccc12)NC(=O)c1cncc(Br)c1 (stereo not given)	/	-13.4%	5.5%	-3.3%	-1.7%	-1.9%
COc1ccc(CNC(=O)COC(=O)c2cccs2)cc1	/	1.9%	-0.4%	23.9µM*	14.2%	-5.6%
Cc1c(C(=O)NCc2cccnc2)sc2nc(-c3ccc(F)cc3)cn12	-78.3%	?	25.3%	19µM*	?	16.4%
Cc1c(-c2ccccc2)oc2c(C(=O)OCC(=O)Nc3ccc(C(N)=O)cc3)cccc2c1=O	5.7%	-1.9%	-1.9%	-1.4%	?	-4.3%
COc1ccc(C2=CC(c3ccc(OC)c(OC)c3)n3nnnc3N2)c(OC)c1 (stereo not given)	/	-2.3%	-1.4%	-8.0%	?	1.6%
Cc1c(N2C(=O)c3ccccc3C2=O)c(=O)n(-c2ccccc2)n1C	-5.5%	3.2%	8.6%	-2.8%	15.0%	-7.1%
CCN(CC)S(=O)(=O)N1CCC(C(=O)NCc2ccc(C)cc2)CC1	2.8%	-0.6%	0.3%	-2.3%	23.1%	6.0%
Cc1ccc(NC(=O)c2ncn(-c3ccccc3)n2)c(Cl)c1	20.0%	/	/	?	/	/
CCOc1ccc(C(=O)COC(=O)CNC(=O)C2CCCCC2)cc1	/	2.4%	-1.7%	9.53µM*	12.1%	-5.3%
CSc1ncccc1C(=O)NCC(c1cccs1)N1CCOCC1 (stereo not given)	/	1.8%	-4.6%	-1.0%	8.5%	-5.2%
CCOc1ccc(CCNC(=O)CCc2cn(Cc3ccccc3F)c3ccccc23)cc1OCC	/	/	/	3.4%	/	/
